Activity calls are given as the source filed them. Unless noted, how the calls were made is not given here.
Key:
[1] = resazurin metabolic signal in HepG2 cells – cell-based, resazurin fluorescence, 24 h, PK04 Diversity Set, profiling panel (AID 1172); conditions: HepG2 viability, higher = more signal
[2] = budding yeast growth changes without added modifier – OD600, strain BY4716, 24 h, basal condition, primary screen (AID 1173); conditions: S. cerevisiae BY4716 growth, OD600, 24 h; higher = more signal, called active from +8 up or from −8 down
[3] = viability profiling in MM1S myeloma cells – cell-based, resazurin fluorescence, basal, 24 h, PK04 Diversity Set, profiling panel (AID 1174); conditions: higher = more signal, called active from +8 up or from −8 down;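 further: MM1S multiple myeloma cell line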
[4] = biological target: Dihydroorotate dehydrogenase (quinone), mitochondrial (Plasmodium falciparum (isolate 3D7)) (UniProt Q08210); experiment: inhibition of P. falciparum DHODH – biochemical, C-terminal His tag, absorbance 600 nm, primary screen (AID 1175); conditions: PfDHODH enzyme, DCIP absorbance 600 nm; higher = more signal, called active from +8 up or from −8 down;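 further: recombinant parasite enzyme with a five histidine tag at its C terminus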
[5] = inhibition of PAO1 biofilm formation – strain PAO1, LB-PBS medium, absorbance 600 nm, primary screen (AID 1176); conditions: P. aeruginosa PAO1 growth/biofilm, A600, 12 h; higher = more signal
[6] = growth modulation of vineyard yeast isolate – strain RM11-1a, OD600, basal, 24 h, primary screen (AID 1177);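 further: cultures grown under basal conditions with no added stressor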; conditions: S. cerevisiae RM11-1a growth, OD600, 24 h; higher = more signal, called active from +8 up or from −8 down
[7] = growth of efflux-deficient E. coli DRC39 – strain DRC39, OD650, 24 h, E. coli filamentation inducers, primary screen (AID 1178);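 further: growth measured as culture turbidity by optical density at 650 nm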; conditions: E. coli DRC39 acrAB, higher = more signal, called active from +8 up or from −8 down
[8] = growth of efflux-deficient E. coli DRC39 – strain DRC39, OD650, 48 h, E. coli filamentation inducers, primary screen (AID 1179);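 further: screen aims at cell division blockers that make cells filament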; conditions: E. coli DRC39 delta-acrAB growth, higher = more signal, called active from +8 up or from −8 down
[9] = viability profiling in RPMI8226 myeloma cells – cell-based, resazurin fluorescence, basal, 24 h, PK04 Diversity Set, profiling panel (AID 1180); conditions: higher = more signal;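 further: RPMI8826 multiple myeloma cell line at 5000 cells per well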
[10] = biological target: E3 ubiquitin-protein ligase XIAP (Homo sapiens) (UniProt P98170); experiment: small molecules binding XIAP protein – biophysical, small-molecule microarray, fluorescence 635 nm, primary screen (AID 1181); conditions: higher = more signal;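 further: score merges 667 nm emission and signal to noise over triplicate slides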
[11] = tested on: XIP peptide (Xip251-270) binding; experiment: XIP fragment 251-270 binding compounds – biochemical, small-molecule microarray, fluorescence 635/667 nm, 0.1 µg/mL protein, primary screen (AID 1182); conditions: fluorescent protein binding, 635 nm, higher = more signal, called active from +8 up or from −8 down
XIP peptide (Xip251-270) = experiment: compounds binding XIP fragment 251-270 – biochemical, small-molecule microarray, fluorescence 635/667 nm, 0.5 µg/mL protein, primary screen (AID 1183); conditions: fluorescence 635 nm, higher = more signal
[12] = blood-stage malaria parasite viability loss – strain 3D7, DAPI fluorescence, 100 nL, primary screen (AID 1184);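 further: parasites grown inside human red blood cells in medium with human serum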; conditions: P. falciparum 3D7 growth, 3 d, higher = more signal
[13] = biological target: Homeobox protein Hox-A13 (Mus musculus) (UniProt Q62424); experiment: disruptors of Hoxa13 oligonucleotide interaction – biochemical, fluorescence polarization, labeled oligonucleotide, primary screen (AID 1185); conditions: Hoxa13:DNA binding, 15 min, higher = more signal, called active from +8 up or from −8 down
[14] = blockers of DNA damage checkpoint Chk1 activation – imaging, HeLa, hydroxyurea, phospho-Chk1 antibody, percent positive cells, primary screen (AID 1186); conditions: hydroxyurea-induced phospho-Chk1 immunofluorescence imaging, higher = more signal
[15] = blockers of DNA damage checkpoint Chk1 activation – imaging, HeLa, hydroxyurea, phospho-Chk1 nuclear intensity, primary screen (AID 1187); conditions: hydroxyurea-induced phospho-Chk1 immunofluorescence imaging, higher = more signal

Sequence of Dihydroorotate dehydrogenase (quinone), mitochondrial (Plasmodium falciparum (isolate 3D7)) (Q08210 whole entry, looked up): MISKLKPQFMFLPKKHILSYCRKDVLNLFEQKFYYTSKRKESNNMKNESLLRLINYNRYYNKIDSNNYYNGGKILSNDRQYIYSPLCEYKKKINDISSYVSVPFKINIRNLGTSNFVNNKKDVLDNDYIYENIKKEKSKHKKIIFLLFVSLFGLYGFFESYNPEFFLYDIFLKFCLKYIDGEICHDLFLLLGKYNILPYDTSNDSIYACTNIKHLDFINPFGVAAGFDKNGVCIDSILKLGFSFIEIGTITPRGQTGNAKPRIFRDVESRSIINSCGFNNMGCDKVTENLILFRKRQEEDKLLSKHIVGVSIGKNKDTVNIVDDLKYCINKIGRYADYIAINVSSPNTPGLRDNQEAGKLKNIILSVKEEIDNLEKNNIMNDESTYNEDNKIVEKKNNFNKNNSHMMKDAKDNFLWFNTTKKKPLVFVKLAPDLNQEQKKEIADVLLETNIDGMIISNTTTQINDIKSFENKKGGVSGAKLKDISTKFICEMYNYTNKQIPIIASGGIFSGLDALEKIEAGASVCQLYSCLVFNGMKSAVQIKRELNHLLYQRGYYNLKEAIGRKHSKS
Sequence of E3 ubiquitin-protein ligase XIAP (Homo sapiens) (P98170 whole entry, looked up, the tested form may be a part): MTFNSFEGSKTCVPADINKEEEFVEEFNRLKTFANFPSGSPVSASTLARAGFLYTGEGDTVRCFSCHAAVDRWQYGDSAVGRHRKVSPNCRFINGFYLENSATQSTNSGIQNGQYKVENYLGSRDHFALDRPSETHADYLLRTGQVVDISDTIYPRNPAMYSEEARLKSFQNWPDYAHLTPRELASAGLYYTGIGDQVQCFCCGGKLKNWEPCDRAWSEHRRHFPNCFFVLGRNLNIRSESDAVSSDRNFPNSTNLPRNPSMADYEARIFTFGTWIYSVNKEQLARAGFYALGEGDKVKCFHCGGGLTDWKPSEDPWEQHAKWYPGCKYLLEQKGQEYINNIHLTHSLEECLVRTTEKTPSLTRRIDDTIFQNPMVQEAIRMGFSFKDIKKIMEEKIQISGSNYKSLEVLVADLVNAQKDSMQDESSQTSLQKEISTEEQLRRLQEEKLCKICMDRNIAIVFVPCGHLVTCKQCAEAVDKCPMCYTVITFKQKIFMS
Sequence of Homeobox protein Hox-A13 (Mus musculus) (Q62424 whole entry, looked up): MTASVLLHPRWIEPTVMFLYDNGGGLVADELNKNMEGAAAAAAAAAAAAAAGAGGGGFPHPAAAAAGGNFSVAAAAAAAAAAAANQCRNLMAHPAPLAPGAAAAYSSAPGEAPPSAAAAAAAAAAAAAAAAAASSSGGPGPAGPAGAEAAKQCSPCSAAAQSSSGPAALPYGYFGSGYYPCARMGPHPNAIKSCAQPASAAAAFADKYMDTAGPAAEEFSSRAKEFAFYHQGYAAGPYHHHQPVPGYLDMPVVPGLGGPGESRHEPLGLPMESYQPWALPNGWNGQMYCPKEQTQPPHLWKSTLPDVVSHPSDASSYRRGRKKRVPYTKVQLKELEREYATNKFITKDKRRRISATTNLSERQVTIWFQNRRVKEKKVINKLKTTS

| Compound | z-score [1] | z-score [2] | z-score [3] | composite z-score [4] | z-score [5] | z-score [6] | z-score [7] | z-score [8] | z-score [9] | composite z-score [10] | composite z-score [11] | composite z-score (XIP peptide (Xip251-270)) | z-score [12] | z-score [13] | z-score [14] | z-score [15] |
| --- | --- | --- | --- | --- | --- | --- | --- | --- | --- | --- | --- | --- | --- | --- | --- | --- |
| CCOC(=CC(=O)OC)CC(O)c1cccc(Cl)c1 (centres undefined) | 0.217 | -8.62 (active) | -0.0412 (inactive) | -1.92 (inactive) | 0.16 (inactive) | -2.91 (inactive) | 0.121 (inactive) | 1.08 (inactive) | 0.404 | -0.0091 | 2.68 (inactive) | 0.893 | -0.368 | -3.53 (inactive) | -0.119 (inactive) | 0.219 (inactive) |
| CCOC(=O)C[C@H]1[C@H](OC(=O)c2ccc(-c3ccccc3)cc2)[C@@H](NC(=O)c2ccc3ccccc3n2)c2cc(OCCCO)ccc2N1C(=O)c1ccccc1 | -0.576 | 1.11 (inactive) | -0.421 (inactive) | 0.421 (inactive) | -0.37 (inactive) | 0.97 (inactive) | 0.353 (inactive) | 0.287 (inactive) | -0.193 | -0.286 | -0.0549 (inactive) | 0.266 | -1.1 | -2.05 (inactive) | 0.188 (inactive) | 0.16 (inactive) |
| CC(C)C(CO)N1C(=O)[C@]2(C)C3C(=O)OCCC/C=C\[C@H]3OC23C=CCN(c2ccc(Cl)cc2)C(=O)[C@@H]13 (some centres undefined) | -0.575 | 0.0095 (inactive) | -0.581 (inactive) | -1.04 (inactive) | -0.36 (inactive) | -0.3 (inactive) | -0.391 (inactive) | -0.261 (inactive) | -0.713 | 0.117 | 0.172 (inactive) | 0.146 | 0.775 | -6.76 (inactive) | -0.199 (inactive) | -0.181 (inactive) |
| CO[C@H]1O[C@H](CO)[C@@H](OC(=O)Nc2ccccc2-c2ccccc2)[C@H](OC(=O)Nc2ccc3c(c2)OCO3)[C@@H]1OC(=O)Nc1ccc2c(c1)OCO2 | -1.18 | 1.03 (inactive) | -1.38 (inactive) | -0.289 (inactive) | 1.86 (inactive) | 2.9 (inactive) | 0.999 (inactive) | -0.124 (inactive) | -1.12 | 0.227 | 0.882 (inactive) | 0.801 | -2.17 | -3.65 (inactive) | -0.0753 (inactive) | 0.24 (inactive) |
| CC(C)CN1C(=O)[C@@]2(c3ccc([N+](=O)[O-])cc3)CC(=O)N(CC34CC5CC(CC(C5)C3)C4)[C@@H]2c2ccc(CO)cc21 | -1.64 | -0.22 (inactive) | 0.113 (inactive) | -4.84 (inactive) | 0.146 (inactive) | -0.855 (inactive) | 0.197 (inactive) | -0.213 (inactive) | 0.248 | -0.289 | 0.141 (inactive) | -0.0737 | -1.14 | 0.944 (inactive) | 0.016 (inactive) | -0.164 (inactive) |
| COC(=O)[C@H](Cc1ccccc1)N1CC(/C=C/C2CC2)=C[C@@H]1[C@@H](O)Cc1ccccc1 | 1.09 | -2.65 (inactive) | -2.24 (inactive) | 0.114 (inactive) | 0.294 (inactive) | 0.385 (inactive) | 0.461 (inactive) | 0.658 (inactive) | -0.277 | -0.0414 | 0.971 (inactive) | 0.639 | -0.547 | -5.53 (inactive) | -0.613 (inactive) | -0.713 (inactive) |
| C=CC[C@@]1(C(=O)N2CCCCC2)N=C(c2ccc(OCCCO)cc2)O[C@@H]1c1ccccc1 | 1.63 | -3.63 (inactive) | 1.6 (inactive) | -0.765 (inactive) | -0.441 (inactive) | 0.404 (inactive) | -0.212 (inactive) | -0.155 (inactive) | 1.02 | 0.454 | 0.0703 (inactive) | 0.735 | -2.09 | -5.99 (inactive) | -0.377 (inactive) | -0.146 (inactive) |
| CC(C)(C)OC(=O)CC[C@]1(C(=O)NCCN2CCOCC2)N=C(c2ccc(OCCCO)cc2)O[C@H]1c1ccccc1 | -0.385 | 0.26 (inactive) | 0.0457 (inactive) | -1.63 (inactive) | -0.347 (inactive) | 0.574 (inactive) | -0.0656 (inactive) | -0.448 (inactive) | 0.13 | -0.031 | 0.471 (inactive) | 0.598 | 0.207 | -4.62 (inactive) | -0.103 (inactive) | 0.201 (inactive) |
| O=C1O[C@@H](c2ccccc2)[C@@H](c2ccccc2)N2[C@@H](c3ccccc3OCCO)[C@]3(C(=O)Nc4ccc(C#CCCO)cc43)[C@@H](C(=O)N3CCN(c4ncccn4)CC3)[C@H]12 | 0.261 | 1.73 (inactive) | -0.901 (inactive) | 0.286 (inactive) | 0.393 (inactive) | 2.47 (inactive) | 0.245 (inactive) | -0.289 (inactive) | -1.7 | -0.0622 | 0.665 (inactive) | 0.617 | -2.05 | -1.33 (inactive) | -0.0995 (inactive) | 0.113 (inactive) |

Reference: PubChem BioAssay
